# Measurements reported in PubChem BioAssay (NCATS).
# Records with an inconclusive call do not appear. A call without a number means that no potency is given here. A number with no mark means an inactive call. Calls of active or inactive are those of the source. Calls come from the whole dose curve; as a rule, active = well fitted curve in the direction sought with a large enough effect; inconclusive = small, poorly fitted or top-dose-only effect, or another doubt; inactive = no such curve, though single readings can be large; an effect the other way counts as inactive or inconclusive.
# Legend:
# [1] = Quantitative High-Throughput drug screen in 47 multiple myeloma cell lines against the NCATS MIPE library collection: KMS26_JCRB cell viability assay (AID 1918975); details: KMS26 myeloma cells viability, CellTiter-Glo ATP, 48 h; series mostly up to 45.8 µM; note: nearly all actives have a fitted effect of over 45% in size; note: potency is the fitted concentration of half-maximal effect
# Summary of the method: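 Viability readout: CellTiter-Glo luminescence following 5 min room-temperature incubation with reagent. Prior exposure: 48 h, 37C, humidified 5% CO2, 500 cells per well.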
# [2] = Quantitative High-Throughput drug screen in 47 multiple myeloma cell lines against the NCATS MIPE library collection: NCIH929_DSMZ cell viability assay (AID 1918978); details: NCI-H929 myeloma viability, CellTiter-Glo ATP, 48 h; series mostly up to 45.8 µM; note: nearly all actives have a fitted effect of over 35% in size; note: potency is the fitted concentration of half-maximal effect
# Summary of the method: (§1)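 ATP-based CellTiter-Glo luminescence after 48 h drug exposure (37 °C, 5% CO2) of 500 myeloma cells per well. DMSO-only wells set 100% viability, media-only wells 0%; MIPE 4.0 library added by pin tool.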
# [3] = Quantitative High-Throughput drug screen in 47 multiple myeloma cell lines against the NCATS MIPE library collection: MM1S_ATCC cell viability assay (AID 1918980); details: MM1S myeloma viability, CellTiter-Glo ATP luminescence, 48 h; series mostly up to 45.8 µM; note: nearly all actives have a fitted effect of over 45% in size; note: potency is the fitted concentration of half-maximal effect
# Summary of the method: as §1
# [4] = Quantitative High-Throughput drug screen in 47 multiple myeloma cell lines against the NCATS MIPE library collection: LP1_DSMZ cell viability assay (AID 1918982); details: LP1 myeloma viability, CellTiter-Glo ATP luminescence, 48 h; series mostly up to 45.8 µM; note: nearly all actives have a fitted effect of over 35% in size; note: potency is the fitted concentration of half-maximal effect
# Summary of the method: as §1
# [5] = Quantitative High-Throughput drug screen in 47 multiple myeloma cell lines against the NCATS MIPE library collection: L363_DSMZ cell viability assay (AID 1918984); details: L363 myeloma viability, CellTiter-Glo ATP luminescence, 48 h; series mostly up to 45.8 µM; note: nearly all actives have a fitted effect of over 40% in size
# Summary of the method: as §1
# [6] = Quantitative High-Throughput drug screen in 47 multiple myeloma cell lines against the NCATS MIPE library collection: KMS34_JCRB cell viability assay (AID 1918985); details: KMS34 myeloma viability, CellTiter-Glo ATP luminescence, 48 h; series mostly up to 45.8 µM; note: nearly all actives have a fitted effect of over 40% in size; note: potency is the fitted concentration of half-maximal effect
# Summary of the method: as §1
# [7] = Quantitative High-Throughput drug screen in 47 multiple myeloma cell lines against the NCATS MIPE library collection: OPM1_PLB cell viability assay (AID 1918989); details: CellTiter-Glo, 48 h; series mostly up to 45.8 µM; note: nearly all actives have a fitted effect of over 40% in size; note: potency is the fitted concentration of half-maximal effect
# Summary of the method: as §1
# [8] = Quantitative High-Throughput drug screen in 47 multiple myeloma cell lines against the NCATS MIPE library collection: XG6_PLB cell viability assay (AID 1919865); details: XG6 myeloma viability, CellTiter-Glo ATP luminescence, 48 h; series mostly up to 45.8 µM; note: nearly all actives have a fitted effect of over 40% in size; note: potency is the fitted concentration of half-maximal effect
# Summary of the method: as §1
# [9] = Quantitative High-Throughput drug screen in 47 multiple myeloma cell lines against the NCATS MIPE library collection: XG1_PLB cell viability assay (AID 1919866); details: CellTiter-Glo ATP, 48 h; series mostly up to 45.8 µM; note: nearly all actives have a fitted effect of over 35% in size; note: potency is the fitted concentration of half-maximal effect
# Summary of the method: as §1
# [10] = Quantitative High-Throughput drug screen in 47 multiple myeloma cell lines against the NCATS MIPE library collection: MM1R_ATCC cell viability assay (AID 1918981); details: MM1R multiple myeloma cells, CellTiter-Glo viability, 48 h; series mostly up to 45.8 µM; note: nearly all actives have a fitted effect of over 35% in size; note: potency is the fitted concentration of half-maximal effect
# Summary of the method: as §1
# [11] = Quantitative High-Throughput drug screen in 47 multiple myeloma cell lines against the NCATS MIPE library collection: KMS28PE_JCRB cell viability assay (AID 1918983); details: KMS28PE multiple myeloma viability, CellTiter-Glo ATP, 48 h; series mostly up to 45.8 µM; note: nearly all actives have a fitted effect of over 35% in size; note: potency is the fitted concentration of half-maximal effect
# Summary of the method: as §1
# [12] = Quantitative High-Throughput drug screen in 47 multiple myeloma cell lines against the NCATS MIPE library collection: SKMM1_PLB cell viability assay (AID 1919863); details: SKMM1 myeloma viability, CellTiter-Glo ATP, 48 h; viability: hits give low values; note: nearly all actives have a fitted effect of over 35% in size; note: potency is the fitted concentration of half-maximal effect
# Summary of the method: as §1
# [13] = Quantitative High-Throughput drug screen in 47 multiple myeloma cell lines against the NCATS MIPE library collection: MMM1_PLB cell viability assay (AID 1918976); details: MMM1 myeloma cells viability, CellTiter-Glo, 48 h; series mostly up to 45.8 µM; note: nearly all actives have a fitted effect of over 35% in size; note: potency is the fitted concentration of half-maximal effect
# Summary of the method: as §1
# [14] = Quantitative High-Throughput drug screen in 47 multiple myeloma cell lines against the NCATS MIPE library collection: MOLP8_DSMZ cell viability assay (AID 1918977); details: MOLP8 myeloma viability, CellTiter-Glo ATP luminescence, 48 h; series mostly up to 45.8 µM; note: nearly all actives have a fitted effect of over 45% in size; note: potency is the fitted concentration of half-maximal effect
# Summary of the method: as §1
# [15] = Quantitative High-Throughput drug screen in 47 multiple myeloma cell lines against the NCATS MIPE library collection: OCIMY1_PLB cell viability assay (AID 1918979); details: OCI-MY1 myeloma viability, CellTiter-Glo ATP, 48 h; series mostly up to 45.8 µM; note: nearly all actives have a fitted effect of over 35% in size; note: potency is the fitted concentration of half-maximal effect
# Summary of the method: as §1
# [16] = Quantitative High-Throughput drug screen in 47 multiple myeloma cell lines against the NCATS MIPE library collection: U266_ATCC cell viability assay (AID 1919864); details: U266 myeloma viability, CellTiter-Glo ATP luminescence, 48 h; series mostly up to 45.8 µM; note: nearly all actives have a fitted effect of over 35% in size; note: potency is the fitted concentration of half-maximal effect
# Summary of the method: as §1
# [17] = Quantitative High-Throughput drug screen in 47 multiple myeloma cell lines against the NCATS MIPE library collection: VP6_DJ cell viability assay (AID 1919867); details: ATP luminescence, 48 h; series mostly up to 45.8 µM
# Summary of the method: as §1
# [18] = Quantitative High-Throughput drug screen in 47 multiple myeloma cell lines against the NCATS MIPE library collection: OCIMY7_PLB cell viability assay (AID 1918987); details: OCI-MY7 myeloma viability, CellTiter-Glo ATP, 48 h; viability (% of DMSO): at 45.8 µM (top of the series); note: potency is the fitted concentration of half-maximal effect; nearly all actives have a fitted effect of over 65% in size
# Summary of the method: as §1
# [19] = Quantitative High-Throughput drug screen in 47 multiple myeloma cell lines against the NCATS MIPE library collection: OCIMY5_PLB cell viability assay (AID 1918988); details: OCI-MY5 myeloma viability, ATP luminescence, 48 h; series mostly up to 45.8 µM; note: potency is the fitted concentration of half-maximal effect; nearly all actives have a fitted effect of over 65% in size
# Summary of the method: as §1
smiles,measurement,setting,value
CC(C)C[C@H](CC(=O)O)C(=O)N[C@@H](Cc1c[nH]c2ccccc12)C(=O)N[C@@H](C)c1ccccc1,Potency,[1],inactive
same,Potency,[2],inactive
same,Potency,[3],1.66 µM (active)
same,Potency,[4],inactive
same,Potency,[5],inactive
same,Potency,[6],inactive
same,Potency,[7],inactive
same,Potency,[8],inactive
same,Potency,[9],inactive
CO[C@H]1C[C@@H]2CC[C@@H](C)[C@@](O)(O2)C(=O)C(=O)N2CCCC[C@@H]2C(=O)O[C@H]([C@@H](C)C[C@@H]2CC[C@H](O)[C@H](OC)C2)CC(=O)[C@H](C)C=C(C)[C@@H](O)[C@@H](OC)C(=O)[C@H](C)C[C@H](C)C=CC=CC=C1C,Potency,[1],inactive
same,Potency,[10],inactive
same,Potency,[4],inactive
same,Potency,[11],inactive
same,Potency,[5],inactive
same,viability,[12],82.9%
same,Potency,[8],inactive
O=C1C[C@@H](c2ccc(O)cc2)Oc2cc(O)cc(O)c21,Potency,[13],1.48 µM (active)
same,Potency,[14],inactive
same,Potency,[2],inactive
same,Potency,[15],inactive
same,Potency,[3],10.5 µM (active)
same,Potency,[10],inactive
same,Potency,[4],inactive
same,Potency,[7],inactive
same,Potency,[8],inactive
same,Potency,[9],inactive
O=C(Nc1ccccc1Br)N[C@@H]1CCN(c2ccc(C(F)(F)F)cn2)C1,Potency,[13],23.5 µM (active)
same,Potency,[14],inactive
same,Potency,[2],inactive
same,Potency,[15],inactive
same,Potency,[5],inactive
same,Potency,[6],inactive
same,Potency,[8],23.5 µM (active)
N#C[C@H]1C[C@H]2C[C@@H]2N1C(=O)[C@@H](N)C12CC3CC(CC(O)(C3)C1)C2,Potency,[13],1.48 µM (active)
same,Potency,[2],inactive
same,Potency,[15],inactive
same,Potency,[3],4.18 µM (active)
same,Potency,[4],inactive
same,Potency,[11],inactive
same,Potency,[5],inactive
same,Potency,[6],inactive
same,Potency,[7],inactive
same,viability,[12],119%
same,Potency,[16],inactive
same,Potency,[9],inactive
Cc1cnc(C(=O)O)c[n+]1[O-],Potency,[13],3.32 µM (active)
same,Potency,[2],inactive
same,Potency,[15],inactive
same,Potency,[10],inactive
same,Potency,[4],inactive
same,Potency,[11],23.5 µM (active)
same,Potency,[5],inactive
same,Potency,[6],4.18 µM (active)
same,Potency,[7],inactive
same,Potency,[16],inactive
same,Potency,[8],inactive
same,Potency,[9],inactive
N#CC1(c2ccc(NC(=O)c3cccnc3NCc3ccncc3)cc2)CCCC1,Potency,[13],18.7 µM (active)
same,Potency,[2],inactive
same,Potency,[15],inactive
same,Potency,[3],inactive
same,Potency,[4],16.6 µM (active)
same,Potency,[5],inactive
same,Potency,[6],inactive
same,Potency,[7],16.6 µM (active)
same,Potency,[16],inactive
same,Potency,[8],18.7 µM (active)
same,Potency,[9],20.9 µM (active)
same,Potency,[17],14.8 µM (active)
CCS(=O)(=O)N1CC(CC#N)(n2cc(-c3ncnc4[nH]ccc34)cn2)C1,Potency,[1],16.6 µM (active)
same,Potency,[15],inactive
same,Potency,[3],20.9 µM (active)
same,Potency,[5],inactive
same,Potency,[6],6.62 µM (active)
same,Potency,[18],8.33 µM (active)
same,Potency,[19],7.43 µM (active)
same,Potency,[7],20.9 µM (active)
same,Potency,[16],23.5 µM (active)
same,Potency,[8],2.09 µM (active)
same,Potency,[9],0.332 µM (active)
C[C@@H]1CCN(C(=O)CC#N)C[C@H]1N(C)c1ncnc2[nH]ccc12,Potency,[13],inactive
same,Potency,[14],inactive
same,Potency,[2],inactive
same,Potency,[15],inactive
same,Potency,[3],2.64 µM (active)
same,Potency,[10],inactive
same,Potency,[4],inactive
same,Potency,[11],inactive
same,Potency,[19],13.2 µM (active)
same,Potency,[7],inactive
COc1ncc(-c2ccc3nccc(-c4ccnnc4)c3c2)cc1NS(=O)(=O)c1ccc(F)cc1F,Potency,[1],0.0526 µM (active)
same,Potency,[18],0.166 µM (active)
same,Potency,[19],1.48 µM (active)
same,Potency,[12],0.0118 µM (active)
same,Potency,[8],0.0187 µM (active)
CO[C@H]1C=CO[C@@]2(C)Oc3c(C)c(O)c4c(O)c(c5c(c4c3C2=O)NC2(CCN(CC(C)C)CC2)N=5)=NC(=O)C(C)=CC=C[C@H](C)[C@H](O)[C@@H](C)[C@@H](O)[C@@H](C)[C@H](OC(C)=O)[C@H]1C,Potency,[1],inactive
same,Potency,[2],inactive
same,Potency,[15],inactive
same,Potency,[10],10.5 µM (active)
same,Potency,[5],inactive
same,Potency,[19],23.5 µM (active)
same,Potency,[7],inactive
same,viability,[12],99.2%
same,Potency,[16],inactive
same,Potency,[9],20.9 µM (active)
same,Potency,[17],16.6 µM (active)
CNC(=O)c1ccc2cc(C3(O)CCn4cncc43)ccc2c1 (stereo not drawn),Potency,[1],inactive
same,Potency,[15],inactive
same,Potency,[10],inactive
same,Potency,[4],inactive
same,Potency,[11],inactive
same,Potency,[7],inactive
same,Potency,[9],inactive
CC(C)OC(=O)CCCC=CC[C@@H]1[C@H](C=C[C@@H](O)COc2cccc(C(F)(F)F)c2)[C@H](O)C[C@@H]1O,Potency,[13],14.8 µM (active)
same,Potency,[14],26.4 µM (active)
same,Potency,[2],18.7 µM (active)
same,Potency,[4],14.8 µM (active)
same,Potency,[6],13.2 µM (active)
same,Potency,[18],14.8 µM (active)
same,Potency,[19],16.6 µM (active)
same,Potency,[7],18.7 µM (active)
same,Potency,[12],20.9 µM (active)
same,Potency,[16],20.9 µM (active)
same,Potency,[8],16.6 µM (active)
same,Potency,[9],18.7 µM (active)
COc1ccc2c(Oc3ccc(NC(=O)c4c(C)n(CC(C)(C)O)n(-c5ccccc5)c4=O)cc3F)ccnc2c1,Potency,[1],inactive
same,Potency,[2],20.9 µM (active)
same,Potency,[18],16.6 µM (active)
same,Potency,[19],23.5 µM (active)
same,Potency,[7],18.7 µM (active)
same,Potency,[8],20.9 µM (active)
same,Potency,[9],14.8 µM (active)
same,Potency,[17],11.8 µM (active)
CC(C)(C)Cn1c(N)nc2ccc(-c3[nH]c(C(C)(C)C)nc3-c3ccc(F)cc3)nc21,Potency,[13],20.9 µM (active)
same,Potency,[14],7.43 µM (active)
same,Potency,[15],16.6 µM (active)
same,Potency,[3],16.6 µM (active)
same,Potency,[11],23.5 µM (active)
same,Potency,[5],inactive
same,Potency,[19],16.6 µM (active)
same,Potency,[7],20.9 µM (active)
same,Potency,[8],14.8 µM (active)
same,Potency,[17],16.6 µM (active)
